# High-throughput results deposited in PubChem by several laboratories.
# TLR9-MyD88 block: inhibitors of TLR9-MyD88 association in cells, primary screen, cell-based, CHO, BLA complementation, fluorescence | Toll-like receptor 9 (Homo sapiens) + Myeloid differentiation primary response protein … | CCF4 FRET ratio | inhibition, % at 4.98 µM | actives 0.21% (n = 340,000);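 active means inhibition above the mean over all tested compounds plus 3 SD, cut at about 21% in these data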;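 further: 0% = DMSO only wells and 100% = clavulanate BLA inhibitor control wells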
# NOD2 RIPK2 PPI: NOD2-RIPK2 binding disruptors in cells, primary screen, fluorescence, CHO cells, BLA complementation | Receptor-interacting serine/threonine-protein kinase 2 (Homo sapiens), O43353 | CCF4 ratio | inhibition, % at 4.98 µM | actives 0.38% (n = 360,000) | AID 624267, 2012; in the data active means inhibition above about 21%;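 further: 0% = vehicle only and 100% = reference blocker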
# Target sequence (O43353 whole entry, looked up): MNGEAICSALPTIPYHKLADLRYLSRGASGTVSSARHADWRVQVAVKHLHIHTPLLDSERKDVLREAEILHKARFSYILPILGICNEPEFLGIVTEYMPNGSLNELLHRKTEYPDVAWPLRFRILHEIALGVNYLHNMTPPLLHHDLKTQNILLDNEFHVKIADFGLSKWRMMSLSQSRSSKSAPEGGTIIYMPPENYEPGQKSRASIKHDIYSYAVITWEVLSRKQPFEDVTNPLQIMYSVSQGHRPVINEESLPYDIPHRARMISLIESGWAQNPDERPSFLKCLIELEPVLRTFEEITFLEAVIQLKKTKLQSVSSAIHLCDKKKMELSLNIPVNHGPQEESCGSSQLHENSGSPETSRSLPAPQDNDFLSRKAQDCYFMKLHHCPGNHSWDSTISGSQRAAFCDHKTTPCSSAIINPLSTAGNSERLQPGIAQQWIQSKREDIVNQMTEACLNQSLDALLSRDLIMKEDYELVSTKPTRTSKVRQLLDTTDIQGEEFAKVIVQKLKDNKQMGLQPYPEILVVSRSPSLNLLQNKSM
# TLR4 MyD88 comp: inhibitors of TLR4-MyD88 association in cells, primary screen, cell-based, HeLa CL3-4, BLA complementation, FRET ratio; AID 861, 2007; HeLa CL3-4 TLR4/MyD88 BLA complementation; actives 0.18% (n = 200,000); inhibition, % at 8.4 µM; Toll-like receptor 4 (Homo sapiens) + Myeloid differentiation primary response protein …; in the data active means inhibition above about 25%;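 further: 0% = vehicle and 100% = reference inhibitor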
# Myeloid diff 2: induction of myeloid progenitor differentiation, primary screen, cell-based, flow cytometry, MLPCN library. actives 1% (n = 360,000). calls only at 10 µM. ER-HoxA9 myeloid progenitors, lysozyme-GFP differentiation. AID 624256, 2012;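 active means normalized GFP-positive differentiation at or above the plate's own cutoff, the solvent-only control mean plus 3 SD; inconclusive means no clear call, values can overlap the other calls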;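 further: cells exposed to compound for four days before flow analysis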
# Myeloid diff: inducers of myeloid progenitor differentiation, confirmation, cell-based, GFP/Mac1 flow cytometry, cherry pick 01; shares compounds with Myeloid diff 2; ER-HoxA9 myeloid progenitors, GFP/Mac1 double-positive flow; calls only; actives 2% (n = 2,300);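 active means share of green or green-and-red cells above 9 and 9% in run 1 or 4 and 3% in run 2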
# GFP autofluor: flagged as fluorescent in myeloid differentiation counter-screen | shares compounds with Myeloid diff 2 | ER-HoxA9 myeloid progenitors, no estrogen, GFP autofluorescence flow cytometry; vehicle wells 0%, positive control 100% | fluorescence response, % (concentration not given with the values) | actives 7.4% (n = 2,300);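 active means over 5% cells positive for green fluorescent reporter, or over 2% positive for both it and APC stain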;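 further: range taken on the double positive population between DMSO and positive control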
# Starred values were filed as active, the others as inactive; i = inactive; ? = inconclusive; nt = no result given; + = active, no number. Rows were chosen to be rich in hits. Some 1.5% of all compounds tested hit in one or more screens of this group.
SMILES,TLR9-MyD88 block,NOD2 RIPK2 PPI,TLR4 MyD88 comp,Myeloid diff 2,Myeloid diff,GFP autofluor
C[C@@H]1CN([C@@H](C)CO)C(=O)c2cc(Br)cnc2O[C@H]1CN(C)C(=O)Cc1cccnc1,-9,-4,nt,i,nt,nt
CCc1ccccc1NC(=O)CCC(=O)N1CCN(C(C)=O)CC1,-14,-2,nt,i,nt,nt
O=C(OCCN1C(=O)c2cccc3c(N4CCOCC4)ccc(c23)C1=O)c1cccc(Cl)c1,nt,nt,6,nt,nt,nt
CCc1c(N)nc(N)nc1Nc1ccc(C)c(C)c1,4,-7,nt,i,i,1
CCn1c(-c2sc(-c3ccccc3)nc2C)n[nH]c1=S,2,-12,4,+,i,0
Cn1ccc2c(N3CCCCCCC3)cc3c(c21)C1CCC3O1 (stereo not given),nt,16,nt,+,i,0
COC(=O)C(Sc1ccc(Cl)cc1)C1SC(=S)N(Cc2ccccc2)C1=O (stereo not given),-7,-14,nt,i,nt,nt
CCOC(=O)c1cnc2ccc(C(=O)OC)cc2c1Nc1ccc2c(c1)OCCO2,-3,0,-2,nt,i,0
CCCSc1cc(NCCOC(=O)CCC)c([N+](=O)[O-])c2nonc12,-4,-5,7,i,nt,nt
C[C@H]1CN([C@@H](C)CO)S(=O)(=O)c2ccc(Br)cc2O[C@H]1CN(C)C(=O)CN(C)C,nt,-2,nt,i,nt,nt
Cc1ccc(NC(=S)Nc2cccc3cnccc23)cc1C,-8,6,-8,i,i,2
COCCCNCCCCOc1ccccc1-c1ccccc1,-7,-9,-1,i,i,0
C=CCn1c(O)c(N=O)c2ccccc21,-3,5,nt,i,nt,nt
NC(N)=NC(=O)c1nc(Cl)c(N)nc1N,1,1,-2,i,i,0
CSc1cccc(NC(=O)CCCOc2cc(=O)n(C)c3ccccc23)c1,nt,1,nt,i,nt,nt
Cc1cc(NC(=O)CSc2nc(C3CC3)nc3sc(C)c(C)c23)no1,-5,-5,-16,i,i,2.7*
CCOP(=O)(OCC)C(NC(=O)Nc1ccc(Cl)c(Cl)c1)C(N)=O (stereo not given),3,-7,12,i,i,0
CCOC(=O)C1CCN(Cc2cc(C(C)C)c(O)c(C(C)C)c2)CC1,3,1,-18,+,i,1
COc1ccccc1N1CC(C(=O)OC(C)C(=O)Nc2ccc(F)cc2)CC1=O (stereo not given),6,2,nt,i,nt,nt
COc1cccc(-c2csc(/C(C#N)=C/Nc3cc4oc5ccccc5c4cc3OC)n2)c1,-3,4,12,i,nt,nt
O=C1C(Cl)=C(Nc2ccccc2)C(=O)c2ccccc21,-3,5,-3,?,nt,nt
CCCCN1CCCCC1C(=O)Nc1c(C)cc(C)cc1C (stereo not given),-6,-1,6,i,nt,nt
COc1cc2c(cc1OC)CN(CC(=O)NC(=O)NCc1ccccc1)CC2,0,-4,-2,+,i,0
COc1ccccc1N(O)C1CC(=O)N(c2ccc(F)cc2)C1=O (stereo not given),-15,5,-1,i,i,0
O=C1CCC/C=C/C[C@@H](CC(=O)N(CCO)Cc2ccccc2)C(=O)NC[C@@H](c2ccccc2)O1,4,-4,nt,i,i,0
SMILES,TLR9-MyD88 block,NOD2 RIPK2 PPI,TLR4 MyD88 comp,Myeloid diff 2,Myeloid diff,GFP autofluor
CC(Oc1cccc(Cl)c1)C(=O)Nc1nc(-c2ccccn2)cs1 (stereo not given),10,-5,nt,+,i,4
CCCCNC(=O)c1cnc(Cc2c[nH]c3ccccc23)c(I)c1,nt,-4,nt,i,nt,nt
Cc1nn(Cc2ccccc2)c(Cl)c1C(=O)OCc1nnc(-c2ccccc2)o1,9,-4,3,i,nt,nt
CCCCOC(=O)C(C#N)c1nc2ccccc2nc1N1CCN(Cc2ccc3c(c2)OCO3)CC1 (stereo not given),0,-5,-3,+,i,0
Cn1c(-c2ccccc2)cccc1=O,-5,-4,4,i,nt,nt
COc1cccc(CNC(=O)[C@@H]2CCCN2C(=O)[C@H]2CCCCN2S(=O)(=O)c2ccc(OC)c(C)c2)c1,nt,-11,nt,i,nt,nt
CN(C(=O)Cc1c(C(=O)O)n(C)c2ccccc12)c1ccc(Cl)cc1,8,-3,nt,i,nt,nt
CCCOc1ccc(Cc2nn3c(=O)/c(=C/c4ccco4)sc3nc2=O)cc1,-4,-1,15,i,i,0
CCN(Cc1ccccc1)C(=O)C1CCN(C/C(C)=C/c2ccccc2)CC1,4,-6,-1,i,i,0
O=C(CSc1nc2ccccc2n1CC(=O)N1CCCC1)Nc1ccc2c(c1)OCO2,5,1,-7,+,i,0
Nc1ccc(C(=O)Nc2ccc(Nc3ccncc3)cc2)c([N+](=O)[O-])c1,-2,2,nt,i,nt,nt
COCCCN1C(=O)C(CC(=O)NCCN2CCOCC2)CC(C(=O)N(C)C)=C1C (stereo not given),nt,-1,nt,i,nt,nt
Oc1c(Br)cc(/C=N/Nc2ccc(Cl)nn2)cc1Br,3,12,nt,i,nt,nt
CCn1c(SCC(=O)N2CCN(c3ccc(F)cc3)CC2)nc2ccccc2c1=O,-6,-1,-2,i,i,0
Cc1sc(NC(=O)CSc2n[nH]c(N)n2)c(C#N)c1C,13,3,nt,+,i,16*
CCC(=O)Nc1ccc(C(=O)NNC(=O)C(c2ccccc2)c2ccccc2)cc1,-14,-3,4,i,nt,nt
Nc1nc2ccc(Cl)cc2cc1C(=O)NCCc1c[nH]c2ccccc12,nt,4,nt,i,nt,nt
COCC(=O)OCC(=O)N1N=C(c2ccc(Cl)cc2)CC1c1ccco1 (stereo not given),12,-1,-7,i,nt,nt
Cc1ccc(F)cc1C(=O)N1CCCCC1c1cc(C(=O)Nc2cccc(C#N)c2)no1 (stereo not given),nt,-4,nt,i,nt,nt
c1ccc(COc2cccc(-c3cc4nc(NCCN5CCOCC5)ccn4n3)c2)cc1,nt,-3,nt,+,i,0
Cc1ccc(NC(=O)Cn2nnc(C(=O)NCc3ccccc3)c2N)cc1C,-5,2,0,i,nt,nt
COc1ccccc1CN(C(=O)Cc1cccs1)C(C(=O)NC1CCCC1)c1ccncc1 (stereo not given),-4,-1,7,i,i,0
O=C(O)CCCN1C(=O)/C(=C\c2ccc(-c3nc4ccccc4s3)o2)SC1=S,12,6,nt,+,i,0
C=CCNc1ncnc2c1ncn2[C@H]1CN(Cc2cccc3ccccc23)C[C@@H](CO)O1,nt,-3,nt,i,nt,nt
